Experimental data as given in PubChem BioAssay (EPA / NIEHS).
Values joined by “and” are separate entries in the source; they are usually repeats but may differ in a detail not shown here. Equal values may be shown once. Results filed as inconclusive are left out. Active and inactive are the calls of the source. Rule for the calls: active = hit-call score of the fitted dose curve at least 0.9, where 1 is the maximum; inconclusive = response in the unintended direction; inactive = score below 0.9.

tested on: zebrafish Estrogen Receptor (ER2a), gene 317734; experiment: ATG_zfER2a_XSP2: Attagene TRANS-FACTORIAL Multi-Species (XSP2) HepG2 Assay for zebrafish Estrogen Receptor (ER2a) (AID 2283818);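 note: hits raise reporter mRNA so AC50 reflects activation of zebrafish ER2a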
Protocol: ATG_XSP2_multi-species_TRANS is a cell-based, multiplexed assay created by modifying the existing Attagene TRANS-FACTORIAL system to include a panel of nuclear receptors from some or all the following species: human (Homo sapiens), mouse (Mus musculus), frog (Xenopus laevis), zebrafish (Danio rerio), chicken (Gallus gallus), and turtle (Chrysemys picta). The ECOTOX-FACTORIAL format uses HepG2, a human liver cell line, with measurements taken at 24 hours after chemical dosing in a 24-well plate. Xsp2 included 3 nM 6-alpha-fluorotestosterone and 1.5 nM norgestrel to stimulate the androgen receptor.ATG_zfER2a_XSP2 is one of 29 assay components measured or calculated from the ATG_XSP2_multi-species_TRANS assay. It is designed to make measurements of mRNA induction, a form of inducible reporter, as detected with fluorescence intensity signals by Reverse transcription polymerase chain reaction (RT-PCR) and Capillary electrophoresis technology.The assay endpoint ATG_zfER2a_XSP2 was analyzed in the positive analysis fitting direction relative to DMSO as the negative control and baseline of activity. Using a type of inducible reporter, measures of mRNA for gain-of-signal activity can be used to understand the reporter gene at the transcription factor-level as they relate to the gene ER. Furthermore, this assay endpoint can be referred to as a primary readout, because this assay has produced multiple assay endpoints where this one serves a reporter gene function. To generalize the intended target to other relatable targets, this assay endpoint is annotated to the nuclear receptor intended target family, where the subfamily is steroidal.
Human liver HepG2 cells are transiently transfected with multiple reporter transcription units (MRTUs) in 6-well plates using FuGene 6 reagent (Roche; 3 ml FuGene/1 mg DNA). The MRTU constructs are regulated by a cis-regulating element (promoter). […] A major difference between the CIS and TRANS system is that in CIS activities of endogenous TFs are measured, whereas the TRANS assay evaluates changes in activities of exogenous, chimeric NR-Gal4 proteins. […] At the end of 24 hour incubation, total RNA was isolated using TriZol reagent (Invitrogen). The isolated RNA is then reverse-transcribed using oligo(dT) primer and Mo-MLV reverse transcriptase (Invitrogen) with DNAse I (Ambion) treatment for 30 min. The one-tenth of the produced cDNA was amplified by PCR using Taq DNA polymerase (Invitrogen) and two reporter sequence-specific primers. The PCR products were fluorescently labeled by primer extension with 6-arboxyfluorescein (6-FAM) 5'-labeled reporter sequence-specific primer (2 min at 95 C, 20 s at 68 C and 10 min at 72 C) and these products were digested with 5U of HpaI (New England Biolabs) for 2h at 37 C. The fragments were purified using Qiaquick PCR columns (Qiagen), analyzed on an ABI 3130xL genetic analyzer (Applied Biosystems) with peak positions identified by using a set of X-rhodamine (ROX)-labeled MapMarker1000 molecular weight standards (BioVentures). The raw capillary electrophoresis data was processed using Attagraph software (Attagene).

| SMILES | outcome | AC50 |
| --- | --- | --- |
| C=C(C)CN(CC)c1c([N+](=O)[O-])cc(C(F)(F)F)cc1[N+](=O)[O-] | inactive | – |
| COP(=S)(OC)Oc1ccc([N+](=O)[O-])c(C)c1 | – | 44.9 µM (active) |
| COP(=S)(OC)SCn1nnc2ccccc2c1=O | inactive | – |
| CCN(CC)C(=O)C(C)Oc1cccc2ccccc12 (stereo not given) | inactive | – |
| N#Cc1c[nH]cc1-c1cccc2c1OC(F)(F)O2 | – | 25.8 µM (active) and 2.71 µM (active) |
| CC(C)NC(=O)N1CC(=O)N(c2cc(Cl)cc(Cl)c2)C1=O | inactive | – |
| CSC(=O)c1c(C(F)F)nc(C(F)(F)F)c(C(=O)SC)c1CC(C)C | inactive | – |
| CC1(C)CCC(=Cc2ccc(Cl)cc2)C1(O)Cn1cncn1 (stereo not given) | inactive | – |
| CC1(C)C(C=C(Cl)Cl)C1C(=O)OC(C#N)c1cccc(Oc2ccccc2)c1 (stereo not given) | inactive | – |
| Cc1c(COC(=O)[C@@H]2[C@H](/C=C(\Cl)C(F)(F)F)C2(C)C)cccc1-c1ccccc1 | inactive | – |
